Test results from PubChem BioAssay AID1159580 (chemical genetic matrix, 2015).
In all, about 5,500 compounds went through this assay and about 2,000 (36%) were called active. Another 18% or so got no clear call; they are omitted. Rule as the data show it: active = normalized growth mostly below about 0.91 (no sharp cut-off); inconclusive = no clear call, values can overlap the other calls; inactive = mostly above about 0.92. The list shows a part of the results.

Assay: chemical genetic growth profiling, strain panel (AID 1159580);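 also: tested at 20 µM; growth read once vehicle control cultures reached saturation at 30 °C; 1 = growth at the plate median or of vehicle wells; lower values mean less growth of the strain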
Details: growth OD

Measured: normalized growth

COc1cccc2c1cc([N+](=O)[O-])c1c(C(=O)O)cc3c(c12)OCO3
inactive: S. cerevisiae deletion strains, locus YJR066W, strain TOR1, hits give low values 0.912 | S. cerevisiae deletion strains, locus YJR075W, strain HOC1, hits give low values 1.04 | S. cerevisiae deletion strains, locus YKL009W, strain mrt4, hits give low values 0.967 | S. cerevisiae deletion strains, locus YKL068W, hits give low values 1.01 | S. cerevisiae deletion strains, locus YKL085W, strain MDH1 (second series), hits give low values 0.999 | S. cerevisiae deletion strains, locus YKL085W, strain MDH1, hits give low values 0.999 | S. cerevisiae deletion strains, locus YKL160W, strain elf1, hits give low values 1.01 | S. cerevisiae deletion strains, locus YKL190W, strain CNB1, hits give low values 1.02 | S. cerevisiae deletion strains, locus YKR001C, strain vps1, hits give low values 1.03 | S. cerevisiae deletion strains, locus YKR026C, strain gcn3, hits give low values 1.02 | S. cerevisiae deletion strains, locus YKR091W, strain srl3, hits give low values 1.02 | S. cerevisiae deletion strains, locus YLL001W, strain dnm1, hits give low values 1.01 | S. cerevisiae deletion strains, locus YLL026W, hits give low values 1.01 | S. cerevisiae deletion strains, locus YLL041C, strain sdh2, hits give low values 1.01 | S. cerevisiae deletion strains, locus YLR027C, strain aat2, hits give low values 1.02 | S. cerevisiae deletion strains, locus YLR039C, strain RIC1, hits give low values 1.06 | S. cerevisiae deletion strains, locus YLR058C, strain SHM2, hits give low values 1.01 | S. cerevisiae deletion strains, locus YLR102C, strain apc9, hits give low values 1.02 | S. cerevisiae deletion strains, locus YLR113W, strain HOG1, hits give low values 0.971 | S. cerevisiae deletion strains, locus YLR221C, strain rsa3, hits give low values 1.02 | S. cerevisiae deletion strains, locus YLR258W, strain gsy2, hits give low values 1.03 | S. cerevisiae deletion strains, locus YLR262C, strain YPT6 (second series), hits give low values 1 | S. cerevisiae deletion strains, locus YLR262C, strain YPT6, hits give low values 1.07 | S. cerevisiae deletion strains, locus YLR268W, strain sec22, hits give low values 1.06 | S. cerevisiae deletion strains, locus YLR320W, strain mms22, hits give low values 1.02 | S. cerevisiae deletion strains, locus YLR330W, strain CHS5, hits give low values 1.02 | S. cerevisiae deletion strains, locus YLR342W, strain FKS1 (second series), hits give low values 0.989 | S. cerevisiae deletion strains, locus YLR342W, strain FKS1, hits give low values 1.04 | S. cerevisiae deletion strains, locus YLR357W, strain rsc2, hits give low values 1.01 | S. cerevisiae deletion strains, locus YLR370C, strain arc18, hits give low values 1.03 | S. cerevisiae deletion strains, locus YLR371W, strain rom2, hits give low values 1.03 | S. cerevisiae deletion strains, locus YLR384C, strain iki3, hits give low values 1 | S. cerevisiae deletion strains, locus YLR418C, strain cdc73, hits give low values 1.01 | S. cerevisiae deletion strains, locus YML016C, strain PPZ1, hits give low values 1.01 | S. cerevisiae deletion strains, locus YML032C, strain rad52, hits give low values 0.99 | S. cerevisiae deletion strains, locus YML120C, strain ndi1, hits give low values 1.02 | S. cerevisiae deletion strains, locus YML124C, strain tub3, hits give low values 1.01 | S. cerevisiae deletion strains, locus YMR058W, strain fet3, hits give low values 1.02 | S. cerevisiae deletion strains, locus YMR078C, strain ctf18, hits give low values 1.02 | S. cerevisiae deletion strains, locus YMR125W, strain sto1, hits give low values 1.03 | S. cerevisiae deletion strains, locus YMR129W, hits give low values 1.02 | S. cerevisiae deletion strains, locus YMR205C, strain PFK2, hits give low values 1.05 | S. cerevisiae deletion strains, locus YMR223W, strain ubp8, hits give low values 1.01 | S. cerevisiae deletion strains, locus YMR231W, strain pep5, hits give low values 1.03 | S. cerevisiae deletion strains, locus YMR307W, strain GAS1, hits give low values 0.988 | S. cerevisiae deletion strains, locus YNL067W, strain RPL9B, hits give low values 1.04 | S. cerevisiae deletion strains, locus YNL071W, strain lat1, hits give low values 1.02 | S. cerevisiae deletion strains, locus YNL183C, strain NPR1, hits give low values 0.917 | S. cerevisiae deletion strains, locus YNL209W, strain ssb2, hits give low values 1.02 | S. cerevisiae deletion strains, locus YNL233W, strain BNI4, hits give low values 1.03 | S. cerevisiae deletion strains, locus YNL248C, strain rpa49, hits give low values 1.01 | S. cerevisiae deletion strains, locus YNL250W, strain rad50, hits give low values 1.01 | S. cerevisiae deletion strains, locus YNL271C, strain bni1, hits give low values 1.01 | S. cerevisiae deletion strains, locus YNL298W, strain CLA4, hits give low values 0.97 | S. cerevisiae deletion strains, locus YNL307C, strain MCK1, hits give low values 1.03 | S. cerevisiae deletion strains, locus YNL322C, strain KRE1 (second series), hits give low values 1.01 | S. cerevisiae deletion strains, locus YNL322C, strain KRE1, hits give low values 1 | S. cerevisiae deletion strains, locus YNR049C, strain mso1, hits give low values 1.02 | S. cerevisiae deletion strains, locus YNR052C, strain pop2, hits give low values 1 | S. cerevisiae deletion strains, locus YOL006C, strain TOP1, hits give low values 1.09 | S. cerevisiae deletion strains, locus YOL012C, strain htz1 1.07 | S. cerevisiae deletion strains, locus YOL147C, strain pex11, hits give low values 1.01 | S. cerevisiae deletion strains, locus YOR001W, strain rrp6, hits give low values 1.01 | S. cerevisiae deletion strains, locus YOR061W, strain CKA2, hits give low values 1.02 | S. cerevisiae deletion strains, locus YOR069W, strain VPS5, hits give low values 1.01 | S. cerevisiae deletion strains, locus YOR070C, strain gyp1, hits give low values 1.01 | S. cerevisiae deletion strains, locus YOR080W, strain dia2, hits give low values 1.02 | S. cerevisiae deletion strains, locus YOR083W, strain WHI5, hits give low values 1 | S. cerevisiae deletion strains, locus YOR106W, strain vam3, hits give low values 1.01 | S. cerevisiae deletion strains, locus YOR136W, strain idh2, hits give low values 1.02 | S. cerevisiae deletion strains, locus YOR144C, strain elg1, hits give low values 1.01 | S. cerevisiae deletion strains, locus YOR184W, strain ser1, hits give low values 1 | S. cerevisiae deletion strains, locus YOR231W, strain MKK1, hits give low values 0.928 | S. cerevisiae deletion strains, locus YOR265W, strain rbl2, hits give low values 1.01 | S. cerevisiae deletion strains, locus YOR270C, strain vph1, hits give low values 1.04 | S. cerevisiae deletion strains, locus YOR290C, strain snf2, hits give low values 0.995 | S. cerevisiae deletion strains, locus YOR316C, strain cot1, hits give low values 1.02 | S. cerevisiae deletion strains, locus YPL051W, strain arl3, hits give low values 1.01 | S. cerevisiae deletion strains, locus YPL055C, strain LGE1, hits give low values 1.04 | S. cerevisiae deletion strains, locus YPL078C, strain atp4, hits give low values 1.01 | S. cerevisiae deletion strains, locus YPL106C, strain sse1, hits give low values 1.03 | S. cerevisiae deletion strains, locus YPL240C, strain hsp82, hits give low values 1.01 | S. cerevisiae deletion strains, locus YPL241C, strain CIN2, hits give low values 1.01 | S. cerevisiae deletion strains, locus YPL256C, strain CLN2, hits give low values 0.926 | S. cerevisiae deletion strains, locus YPR119W, strain clb2, hits give low values 1.02 | S. cerevisiae deletion strains, locus YPR141C, strain kar3, hits give low values 1.02 | S. cerevisiae deletion strains, locus YPR163C, strain tif3, hits give low values 1.02 | S. cerevisiae deletion strains, locus YPR167C, strain met16, hits give low values 1.02 | S. cerevisiae deletion strains, strain wtn01, hits give low values 1.05 | S. cerevisiae strains, strain wild type, hits give low values 1.02
